In PMC5540273 (PLoS ONE, 2017):

What was measured:
Details in all cases: concentration: 1 μM, replicates: in singlicate; n = 1
JNK1 = test system: T1, JNK1
T1 construct: gene MAPK8

JNK2 = test system: T2, JNK2
T2 construct: gene MAPK9

JNK3 = test system: T3, JNK3
T3 construct: gene MAPK10

KIT-autoinhibited = test system: KIT-autoinhibited
KIT = test system: KIT
LATS1 = test system: LATS1
LATS2 = test system: LATS2
LCK = test system: LCK
LIMK1 = test system: LIMK1
LIMK2 = test system: LIMK2
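Note: KINOMEscan kinase panel screen.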

SMILES | %Inh (JNK1) | %Inh (JNK2) | %Inh (JNK3) | %Inh (KIT-autoinhibited) | %Inh (KIT) | %Inh (LATS1) | %Inh (LATS2) | %Inh (LCK) | %Inh (LIMK1) | %Inh (LIMK2)
CC(C)(C)c1ccc(-n2cnc3c(N)ncnc32)cc1 [SKF-97263] | 21% | 3% | 1% | 1% | 38% | 0% | 18% | 8% | 8% | 0%
CCCc1ccc(S(=O)(=O)NC2CCN(c3ccnc(Nc4ccc(OC)cc4)n3)C2)cc1 (stereo not drawn) [GSK1379737] | 20% | 21% | 0% | 0% | 37% | 0% | 0% | 16% | 0% | 100%
CC(C)(C)OC(=O)NC1CCCN(c2cc(-c3ccc4c(N)n[nH]c4c3)nc(N)n2)C1 (stereo not drawn) [GSK2286096] | 34% | 21% | 7% | 0% | 8% | 11% | 0% | 0% | 6% | 0%
Cn1ccc2ncnc(Nc3ccc(Oc4cccc(Cl)c4)c(Cl)c3)c21 | 8% | 0% | 0% | 0% | 24% | 44% | 0% | 0% | 0% | 6%
CNc1nccc(-c2c(-c3ccc(F)cc3)ncn2C2CCN(C)CC2)n1 [SB-222903] | 0% | 69% | 43% | 0% | 0% | 2% | 0% | 0% | 0% | 0%
COc1ccc(NC(=O)Nc2ccc(C)c(-c3ccc(C(=O)Nc4ccncc4)cc3)c2)cc1 [GSK1398475] | 5% | 4% | 0% | 0% | 100% | 0% | 6% | 47% | 0% | 22%
CSc1ccc(NC2=C(c3ccccc3Cl)C(=O)NC2=O)cc1 [SB-342411] | 1% | 1% | 0% | 0% | 25% | 5% | 23% | 18% | 0% | 7%
COc1ccc(NC(=O)c2ccc(-c3cc(-c4nnc(C)o4)ccc3C)cc2)cc1 [GW595885] | 20% | 17% | 12% | 0% | 64% | 0% | 0% | 18% | 3% | 0%
Cc1ccc(O)cc1Nc1cc(C(F)(F)F)nc2ccc(-c3ccncc3)cc12 [GW630823] | 0% | 0% | 0% | 0% | 14% | 0% | 0% | 14% | 21% | 15%
Nc1n[nH]c2nnc(-c3ccccc3)cc12 [SB-517389] | 27% | 5% | 0% | 0% | 1% | 0% | 0% | 0% | 19% | 3%
O=C(Nc1ccccc1)Nc1ccc(Oc2ccc3nccn3n2)cc1 | 0% | 0% | 0% | 28% | 95.8% | 0% | 0% | 21% | 10% | 14%
Cl.O=S(=O)(c1cccc(F)c1)c1ccc(Nc2ncnc3cc(Br)sc23)cc1Cl [GSK306886] | 0% | 7% | 4% | 0% | 34% | 0% | 0% | 15% | 33% | 3%
Cc1ccc(C)c(NC(=O)NCCNc2ccnc(Nc3ccc(F)cc3)n2)c1 [GSK1379878] | 13% | 13% | 2% | 0% | 0% | 0% | 0% | 3% | 0% | 0%
O=C(c1ccc(-c2cc(-c3c[nH]nc3-c3ccccn3)ccn2)cc1)N1CCCC1 [GW792479] | 27% | 0% | 0% | 0% | 11% | 0% | 0% | 3% | 0% | 0%
COC(=O)c1c(-c2ccccc2)c2cc(Cl)ccc2c(=O)n1Cc1ccc(S(C)(=O)=O)cc1 | 98.8% | 99.5% | 99.4% | 0% | 56% | 30% | 19% | 13% | 1% | 0%
Clc1ccc(-c2cc(-c3c[nH]nc3-c3ccccn3)ccn2)cc1 [GW681251] | 35% | 30% | 33% | 0% | 54% | 0% | 0% | 13% | 0% | 0%
FC(F)(F)c1ccc(-c2nn3ncccc3c2-c2ccnc(Nc3cccc(C(F)(F)F)c3)n2)cc1 [GW828205] | 0% | 0% | 0% | 2% | 43% | 0% | 0% | 25% | 0% | 0%
O=c1cc(N2CCOCC2)nc2n(Cc3cccc(Cl)c3)ccn12 [GSK2296823] | 21% | 12% | 7% | 4% | 11% | 0% | 46% | 17% | 15% | 0%
COc1cc2ncnc(Nc3ccc(OCc4ccccc4Br)c(Cl)c3)c2cc1OC.Cl [GI261590] | 15% | 10% | 0% | 0% | 3% | 8% | 3% | 57% | 0% | 3%
COC(=O)c1cccc(NC(=O)NCCNc2ccnc(Nc3ccc(F)cc3)n2)c1 [GSK1379883] | 18% | 25% | 7% | 0% | 23% | 0% | 0% | 5% | 0% | 19%
CNc1nccc(-c2c(-c3ccc(F)cc3)ncn2CCCN2CCOCC2)n1 [SB-222516] | 12% | 0% | 0% | 4% | 2% | 0% | 0% | 1% | 11% | 95.2%
